Results filed as inconclusive are left out. Calls of active or inactive are those of the source. Calls come from the whole dose curve; as a rule, active = well fitted cell-killing curve with a large enough effect; inconclusive = small, poorly fitted or top-dose-only effect, or effect the other way; inactive = no such curve, though single readings can be large or run the other way.

Potency data for 15 molecules are collected here from PubChem BioAssay (NCATS).

The nature of assay [1]: Quantitative High-Throughput drug screen in 47 multiple myeloma cell lines against the NCATS MIPE library collection: INA6_PLB cell viability assay (AID 1918965; note: nearly all actives have a fitted effect of over 55% in size). The gist of the method: (§1)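 We plated 500 myeloma cells per well, pinned in MIPE 4.0 compounds, and incubated for 48 hours at 37C. ATP was then quantified with CellTiter-Glo, with DMSO and media-only wells defining 100% and 0%.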

The nature of assay [2]: Quantitative High-Throughput drug screen in 47 multiple myeloma cell lines against the NCATS MIPE library collection: JJN3_DSMZ cell viability assay (AID 1918966; note: nearly all actives have a fitted effect of over 50% in size). In a few lines: (§2)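 Steps: seed 500 cells per well; pin-transfer MIPE 4.0 library; incubate 48 h at 37C, 5% CO2, humidified; add CellTiter-Glo, 5 min room temperature; read luminescence.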
The nature of assay [3]: Quantitative High-Throughput drug screen in 47 multiple myeloma cell lines against the NCATS MIPE library collection: H1112_PLB cell viability assay (AID 1918967; note: nearly all actives have a fitted effect of over 30% in size). In a few lines: as §2
Assay [4] in a line: Quantitative High-Throughput drug screen in 47 multiple myeloma cell lines against the NCATS MIPE library collection: Karpas25_ECACC cell viability assay (AID 1918968; note: nearly all actives have a fitted effect of over 35% in size). The gist of the method:
as §2

The nature of assay [5]: Quantitative High-Throughput drug screen in 47 multiple myeloma cell lines against the NCATS MIPE library collection: KMS27_JCRB cell viability assay (AID 1918970). Note: nearly all actives have a fitted effect of over 30% in size. The gist of the method: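 Each line is seeded at 500 cells per well and treated with library compounds for 48 hours under 37 °C, 5% CO2. CellTiter-Glo is then added for 5 min at room temperature before median relative luminescence is recorded.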

Assay [6] can be described thus: Quantitative High-Throughput drug screen in 47 multiple myeloma cell lines against the NCATS MIPE library collection: KMS12PE_JCRB cell viability assay (AID 1918972). For viability: series mostly up to about 46 µM. Note: nearly all actives have a fitted effect of over 30% in size. In a few lines: as §1
The nature of assay [7]: Quantitative High-Throughput drug screen in 47 multiple myeloma cell lines against the NCATS MIPE library collection: KMS20_JCRB cell viability assay (AID 1918973). Note: nearly all actives have a fitted effect of over 45% in size. The gist of the method:
as §2

Assay [8] is described as follows: Quantitative High-Throughput drug screen in 47 multiple myeloma cell lines against the NCATS MIPE library collection: KMS26_JCRB cell viability assay (AID 1918975). Note: nearly all actives have a fitted effect of over 45% in size. In a few lines: (§3)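 Luminescent ATP measurement with CellTiter-Glo gives viability, scaled between DMSO-only wells (100%) and media-only wells (0%). Cells, 500 per well, faced library compounds for 48 hours at 37C.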

Assay [9] is described as follows: Quantitative High-Throughput drug screen in 47 multiple myeloma cell lines against the NCATS MIPE library collection: KMS12BM_JCRB cell viability assay (AID 1918971). Note: nearly all actives have a fitted effect of over 35% in size. The gist of the method:
as §3
Potency is the fitted concentration of half-maximal effect.

As to `O=C(O)CCC1CCC(c2cc(F)ccc2F)(S(=O)(=O)c2ccc(Cl)cc2)CC1` (centres undefined), the Potency is 3.32 µM (active) in assay [1]; 9.35 µM (active) in [3]; 8.33 µM (active) in assay [4]; 2.64 µM (active) in assay [5]; 13.2 µM (active) in [6]; 5.26 µM (active) in assay [7]. The Potency entry in [2] and in assay [8] was “inactive” in each case.
Take `COc1cc2ncnc(Nc3ccc(F)c(Cl)c3)c2cc1OCCCN1CCOCC1`: the Potency is 5.4 µM (active) in assay [1]; 42.9 µM (active) in assay [2]; 1.52 µM (active) in [3]; 6.05 µM (active) in assay [4]; 13.6 µM (active) in assay [5]; 34 µM (active) in assay [9]. Also, the Potency in assay [6] is 3.03 µM (active); in [7], 3.4 µM (active); in assay [8] it was 38.2 µM (active).
As for `Cc1ccc(F)c(NC(=O)Nc2ccc(-c3cccc4[nH]nc(N)c34)cc2)c1`, the Potency was 16.6 µM (active) in assay [1]; 18.7 µM (active) in assay [2]; 10.5 µM (active) in assay [3]; 26.4 µM (active) in [4]; 10.5 µM (active) in assay [5]; 26.4 µM (active) in [9]. In addition, the figures for the Potency in [6] and in assay [8] were 8.33 µM (active) and 23.5 µM (active), respectively.
In the case of `O=C(NCc1ccccc1)c1csc(Nc2ccncn2)n1`, the Potency in [1] is 11.8 µM (active); in assay [2], 16.6 µM (active); in assay [3] it was 13.2 µM (active); in assay [4], 10.5 µM (active); in assay [5], 7.43 µM (active); in assay [9] it was 14.8 µM (active). Further, the Potency in [6] was 8.33 µM (active); in assay [7], 14.8 µM (active).
For `COCCOc1nc(-c2ccc(Cl)c(Cl)c2)n(-c2ccc(NC(=O)CCl)cc2)n1`, the Potency in [1] is 11.8 µM (active); in assay [2] it was 23.5 µM (active); in [3] it was 14.8 µM (active); in assay [4], 5.26 µM (active); in [5], 16.6 µM (active); in assay [9], 16.6 µM (active). Besides, the Potency in assay [6] is 14.8 µM (active).
Consider `Nc1ncnc2c1nc(Cl)n2[C@@H]1O[C@H](CO)[C@@H](O)[C@@H]1O`, for which the Potency in assay [1] was 2.09 µM (active); in assay [2], 16.6 µM (active); in assay [3] it was 18.7 µM (active); in assay [4] it was 7.43 µM (active); in assay [5], 20.9 µM (active); in assay [9] it was 23.5 µM (active). In addition, the Potency was 14.8 µM (active) in assay [6], 4.69 µM (active) in assay [7] and 20.9 µM (active) in [8].
Turning to `CCc1ccc(OCc2ccccc2C(=O)Nc2ccc3nc(C)cc(N)c3c2)cc1`, the Potency was 2.64 µM (active) in assay [1]; 6.62 µM (active) in assay [2]; 2.96 µM (active) in assay [3]; 1.32 µM (active) in assay [4]; 1.87 µM (active) in assay [5]; 7.43 µM (active) in assay [9]. Further, the Potency in assay [6] is 0.935 µM (active); in assay [7] it was 0.59 µM (active); in assay [8], 6.62 µM (active).
`O=C(O)[C@H]1O[C@H](Oc2cc3oc(-c4ccccc4)cc(=O)c3c(O)c2O)[C@H](O)[C@@H](O)[C@H]1O`: the Potency result in [1], in assay [3], in assay [4] and in assay [6] was “inactive” in each case. In addition, the Potency is 13.2 µM (active) in assay [2], 16.6 µM (active) in assay [9] and 20.9 µM (active) in assay [8].
On to `O=C1NC(=O)C(=Cc2ccc3nccnc3c2)S1`, for which the Potency in assay [1] was 7.24 µM (active); in assay [2], 8.12 µM (active); in assay [3] it was 6.45 µM (active); in assay [4], 5.75 µM (active); in assay [5] it was 2.29 µM (active); in [9], 8.12 µM (active). Moreover, the figures for the Potency in assay [6] and in assay [8] were 1.15 µM (active) and 12.9 µM (active), respectively.
For `NS(=O)(=O)c1cccc2c1C(=O)c1cccc(O)c1C2=O`, the Potency in assay [1] was 0.148 µM (active); in assay [2], 0.264 µM (active); in assay [3], 0.526 µM (active); in assay [4] it was 0.132 µM (active); in assay [5], 0.209 µM (active); in assay [9], 1.05 µM (active). Also, the Potency in assay [6] is 0.264 µM (active); in assay [7] it was 0.132 µM (active); in [8] it was 0.662 µM (active).
For the molecule `O=c1ccn([C@@H]2O[C@H](CO)[C@H](O)[C@H]2O)c(=O)[nH]1`, the Potency result in [1], in [2], in [3], in assay [4] and in assay [5] was “inactive” throughout. In assay [9], the Potency was 11.8 µM (active).
Regarding `C=C1C(=O)[C@@]23C(CC[C@@H]1[C@H]2O)[C@@]12CO[C@]3(O)[C@@H](O)[C@@H]1C(C)(C)CC[C@@H]2O` (some centres undefined), the Potency in [1] was 1.18 µM (active); in [2], 2.09 µM (active); in [3], 18.7 µM (active); in assay [4], 2.35 µM (active); in [5], 1.87 µM (active); in [9], 9.35 µM (active). Also, the Potency was 2.09 µM (active) in [6], 2.35 µM (active) in assay [7] and 2.64 µM (active) in assay [8].
For the molecule `O=C(N[C@@H](c1ccccc1)[C@@H]1CCCCN1)c1cccc(C(F)(F)F)c1Cl`, the Potency result in [1], in [2] and in assay [4] was “inactive” in each case. Moreover, the results for the Potency in assay [3], in [9] and in assay [6] were 14.8 µM (active), 7.43 µM (active) and 23.5 µM (active), respectively.
In the case of `O=C(Nc1ccccc1-c1cn2c(CN3CCNCC3)csc2n1)c1cnc2ccccc2n1`, the Potency in [1] was 9.35 µM (active); in assay [2] it was 9.35 µM (active); in assay [3] it was 9.35 µM (active); in assay [4], 5.9 µM (active); in assay [9], 10.5 µM (active); in [7], 2.96 µM (active). Further, the Potency in [8] is 9.35 µM (active). Further, the Potency entry in assay [5] and in [6] was “inactive” each time.
As for `Cc1ccc(C(C)(O)c2nc3ccccc3s2)c(C)c1` (centres undefined), the Potency entry in assay [1], in assay [2], in assay [3], in assay [4], in assay [6] and in assay [7] was “inactive” throughout. In addition, the Potency result in assay [8] is “inactive”.
